Compounds with a hit are over-represented: about 19% of the library has one in this group of screens.
HepG2 tox = kills HepG2 cells in TGF-b inhibitor counter-screen | HepG2 CAGA-GFP viability, ATP luminescence, 18 h | Potency, µM (highest dose often 46.1 µM), without a hit: top-dose activity change, negative = cytotoxicity, hits mostly cytotoxic | hit rate 0.76% among 410,000; also: potency is read from the fitted curve at half-maximal effect
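CellTiter-Glo luminescence gave cytotoxicity after 18 hours at 37 degrees C. The cells were HepG2 CAGA-GFP in 1% FBS DMEM, stimulated with 500 pg/mL TGF-beta after compound addition. %Activity was normalised to no-cell wells (complete cell-killing) and DMSO (no toxicity), and curves were fitted and classified.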
TGFb inhibitor = blocks TGF-b signaling; Potency, µM (series often up to 46.1 µM), for inactives: at the highest dose activity, negative = inhibition, most hits filed as inhibitors; hit rate 1.2% among 410,000; HepG2 CAGA-GFP TGF-b/SMAD3 reporter, GFP fluorescence, 18 h; TGF-beta stimulated, 500 pg/mL final; also: potency is read from the fitted curve at half-maximal effect; % is scaled to controls: 0 for no effect and ±100 for the full control effect; nearly all actives have a fitted effect of over 65% in size
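HEPG2 CAGA-GFP, 1000 cells/well; 2 h settle, 37 C; cpd via pin tool; TGF-b 500 pg/mL final; 18 h, 37 C; GFP imaging ex488/em500-530; %Activity normalised to -TGF-b and +DMSO controls; CRC fit, curve class.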
DT40 TDP1 CPT = DT40-hTDP1 cell growth loss with CPT; Potency, µM (series often up to 46.2 µM), without a hit: at the top dose activity change, negative = growth inhibition, usual class: inhibitors; hit rate 12% among 420,000; AID 686979; chicken DT40 Tdp1-/-;hTDP1 cells + 20 nM CPT, ATP luminescence, 48 h; also: potency is read from the fitted curve at half-maximal effect; % is scaled to controls: 0 for no effect and ±100 for the full control effect; nearly all actives have a fitted effect of over 55% in size
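Chicken DT40 Tdp1-/- cells complemented with human TDP1, 400 cells/well, exposed to compounds plus 20 nM camptothecin for at least 48 h at 37 C; viability read as ATP content by CellTiter-Glo luminescence.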
IL1B secr inh = inhibitors of inflammasome signaling (IL-1 beta secretion); hit rate 4.7% among 360,000; THP-1 LPS/ATP IL-1B secretion, AlphaLISA, 16 h; hits give low values; activity change, % at 57.5 µM; AID 743279; in the data active = activity change below about -50%; inconclusive = mostly about -30% to -49%; also: % is scaled to controls: 0 for no effect and ±100 for the full control effect
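THP-1 cells pretreated 1 hr with compounds (up to 57.5 uM final), then stimulated with LPS (250 ng/mL final) plus ATP (1.25 mM final); secreted IL-1B measured by AlphaLISA after 16 hr, decreased signal indicating inhibition.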
DT40 TDP1 no CPT = qHTS for Inhibitors of human tyrosyl-DNA phosphodiesterase 1 (TDP1): qHTS in cells in absence of CPT; DT40 Tdp1-/- hTDP1 cells, no CPT, ATP luminescence, 48 h; Potency, µM (doses to about 46.2 µM), inactives show top-dose activity change, negative = growth inhibition, hits mostly inhibitors; hit rate 15% among 420,000; AID 686978, 2013; also: potency is read from the fitted curve at half-maximal effect; % is scaled to controls: 0 for no effect and ±100 for the full control effect; nearly all actives have a fitted effect of over 55% in size
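Luminescent ATP content (CellTiter-Glo) served as the growth readout. Knockout chicken DT40 cells expressing human TDP1 were exposed to compounds without camptothecin for a minimum 48 hr at 37 °C.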
TDP1 block = TDP1 (human) enzyme inhibition; recombinant TDP1, AlphaScreen DNA substrate cleavage; Potency, µM (top dose mostly 130 µM), for the others: at the top dose activity change, negative = inhibition, hits mostly inhibitors; hit rate 0.28% among 350,000; also: potency is read from the fitted curve at half-maximal effect; % is scaled to controls: 0 for no effect and ±100 for the full control effect; nearly all actives have a fitted effect of over 40% in size
Target sequence (Q9NUW8 whole entry, looked up): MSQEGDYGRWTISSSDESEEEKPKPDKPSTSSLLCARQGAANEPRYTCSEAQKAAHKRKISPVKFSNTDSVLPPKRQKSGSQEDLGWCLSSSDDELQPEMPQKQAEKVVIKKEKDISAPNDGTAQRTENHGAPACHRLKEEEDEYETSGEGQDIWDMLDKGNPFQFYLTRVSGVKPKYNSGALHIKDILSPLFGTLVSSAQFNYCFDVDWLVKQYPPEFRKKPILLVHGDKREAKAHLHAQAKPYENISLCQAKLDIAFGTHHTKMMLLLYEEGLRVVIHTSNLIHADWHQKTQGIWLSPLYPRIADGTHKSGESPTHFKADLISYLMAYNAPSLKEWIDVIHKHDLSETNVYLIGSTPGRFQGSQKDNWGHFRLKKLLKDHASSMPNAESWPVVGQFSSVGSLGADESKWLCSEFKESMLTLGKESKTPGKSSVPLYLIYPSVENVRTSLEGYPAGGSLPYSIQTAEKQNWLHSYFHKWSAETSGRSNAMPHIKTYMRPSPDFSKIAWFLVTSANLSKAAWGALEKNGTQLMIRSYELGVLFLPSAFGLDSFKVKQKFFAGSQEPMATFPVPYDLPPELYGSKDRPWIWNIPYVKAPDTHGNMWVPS
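E. coli-derived human Tdp1, 1 nM final. Cpd preinc 15 min RT; substrate 15 nM final, 5 min RT; AS bead mix 10 ug/ml final, 10 min RT. Signal loss = tyrosine-FITC cleavage. No-enzyme wells = max signal.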
Numbers without * were called inactive; i = inactive; ? = inconclusive; . = no result given; [ ] = remark or other dose. Unless noted, calls follow the shape of the dose curve; as a rule, active = well fitted curve in the direction sought with a large enough effect; inconclusive = small, poorly fitted or top-dose-only effect, or another doubt; inactive = no such curve, though single readings can be large; an effect the other way counts as inactive or inconclusive.

SMILES	HepG2 tox	TGFb inhibitor	DT40 TDP1 CPT	IL1B secr inh	DT40 TDP1 no CPT	TDP1 block
CCOC(=O)C1=C(Cc2ccc(OC)cc2)C(=O)c2ccccc2C1=O	-98.0%	?	4.61µM*	-81.9*	8.2µM*	10.7%
Cc1ccc(C)c(N2CCN(C(=O)CCc3nnc4n(C)c(=O)c5ccccc5n34)CC2)c1	5.0%	-3.9%	?	.	?	0.0%
O=C(CCc1nc2sc3c(c2c(=O)[nH]1)CCCC3)Nc1ccccc1Cl	-26.5%	-2.0%	?	52.7	?	.
COc1ccc(Cl)cc1NC(=O)CN(C)C(=O)CN1C(=O)NC(C)(C)C1=O	-15.7%	-27.8%	2.6%	8.0	-13.0%	0.6%
NC(=O)N[C@H]1NC(=O)NC1=O	.	.	.	.	.	8.7%[21 µM]
Cc1ccc(S(=O)(=O)N2CCN(C(=O)c3cccc(-n4cccc4)c3)CC2)cc1	-27.7%	-10.2%	16.4µM*	-7.7	?	-21.1%
Cc1nc2ccc(S(=O)(=O)Nc3cc(-c4nc5cccnc5s4)ccc3C)cc2s1	-29.7%	-21.3%	?	42.0	20.6µM*	-1.3%
CCCC(CCC)C(=O)Nc1cccc(-c2nc3cccnc3s2)c1C	-30.3%	-0.2%	-7.7%	.	-13.9%	2.6%
COc1cc(C2C(C#N)=C(N)N(Nc3ccccc3)C3=C2C(=O)CC(C)(C)C3)ccc1OCc1cccc(F)c1 (centres undefined)	1.2%	?	?	-52.4*	?	5.9%
COc1ccc(-c2noc(CSc3nnc(-c4ccncc4)n3-c3cccc(C)c3)n2)cc1OC	-43.2%	-44.7%	?	.	?	4.9%
Cc1nc(-[n+]2nc(-c3ccncc3)nn2-c2ccccc2)sc1C	-68.3%	-13.8%	1.46µM*	?	1.84µM*	.
O=C(N/N=C\c1ccc([N+](=O)[O-])s1)C1COc2ccccc2O1 (centres undefined)	-12.9%	-3.2%	2.91µM*	-52.8*	5.8µM*	6.6%
COc1ccc(N(C(=O)Cn2nnc3ccccc32)C2(C(=O)NC3CCCC3)CCCCC2)cc1	-14.5%	-8.9%	?	-57.6*	?	0.0%
CCOC(=O)C1CCCN(Cc2nc(N)nc(Nc3ccccc3)n2)C1 (centres undefined)	-20.4%	14.1%	?	5.4	18.4µM*	9.1%
COc1cc(CNc2ccc(O)cc2)cc(Br)c1OCc1ccccc1	-69.4%	22.4µM*	?	-7.7	?	5.4%
COc1ccccc1Cn1c(=S)[nH]c2cc(C(=O)N3CC(C)CC(C)C3)ccc2c1=O (centres undefined)	-10.1%	-21.0%	?	?	?	.
CC(C)COc1ccc(-c2nn(-c3ccccc3)cc2CO)cc1	-135.0%	?	20.6µM*	-10.8	?	.
CCOC(=O)c1c(C)oc2ncnc(Nc3cccc(C(F)(F)F)c3)c12	2.4%	?	-0.8%	.	6.0%	1.3%
CCOC(=O)N1CCN(C(=O)CSc2nc3c([nH]c4ccccc43)c(=O)n2CCOC)CC1	-0.2%	12.0%	?	i	18.4µM*	2.5%
COc1ccc(C(=O)C2CCCN(C(=O)c3cccc(Cl)c3F)C2)cc1OC (centres undefined)	-2.5%	-4.6%	?	9.7	?	1.4%
CN1CCN(c2cc(-c3ccccc3C(F)(F)F)ncn2)CC1	.	.	4.1%	.	8.7%	9.3%[56.1 µM]
O=C(C[C@H]1C[C@H](C(=O)N2CCOCC2)[C@@]2(CCC3CCCC3)c3[nH]c4cc(-c5ccco5)ccc4c3CCN2C1=O)NCC12CC3CC(CC(C3)C1)C2	-5.4%	?	14.6µM*	?	?	0.0%[56.1 µM]
Cc1ccc(CS(=O)Cc2ccc(C(=O)NCc3cccs3)o2)cc1 (centres undefined)	-13.2%	2.5%	-0.4%	0.0	-6.1%	1.6%
CCCN(CCC)CC(C)(C)NS(=O)(=O)c1ccc(Cl)cc1	-13.1%	-26.5%	-25.5%	26.6	-24.9%	.
OC1(c2ccccc2)CC(c2ccccc2)c2ccccc2O1 (centres undefined)	22.4µM*	?	-25.0%	-99.2*	?	.
SMILES	HepG2 tox	TGFb inhibitor	DT40 TDP1 CPT	IL1B secr inh	DT40 TDP1 no CPT	TDP1 block
CC(C)CC(=O)[C@@H](O)Cc1ccc(O)cc1	.	.	-2.9%	22.3	-22.2%	.
COc1cccc2c1OC1(C)CC2NC(=O)N1c1cccc(C(=O)Nc2ccc3c(c2)OCCO3)c1 (centres undefined)	-3.8%	?	?	10.4	18.4µM*	3.9%
CCN(c1ccccc1)S(=O)(=O)c1ccc(Oc2ccc([N+](=O)[O-])cc2)nc1	-26.2%	?	?	-14.5	?	.
CC(C)(C)n1ncc2c(=O)n(Cc3ccc(SC(=O)O)cc3Cl)cnc21	-10.2%	-14.7%	.	.	.	.
CCCCCNC(=O)C(c1ccc(OC)cc1)n1c(=O)c(-c2ccco2)nc2ccccc21 (centres undefined)	.	.	16.4µM*	-0.2	11.6µM*	.
COc1ccc(-c2nn(C)c3sc(C(=O)N4CCOCC4)cc23)cc1OC	-15.4%	1.1%	-17.0%	-19.9	?	5.4%
COC(=O)c1c(C)oc2c1cc(NS(=O)(=O)c1c(C)cc(C)cc1C)c1ccccc12	-36.4%	?	11.6µM*	.	20.6µM*	.
CCn1nnc(NC(=O)c2sc3ccccc3c2Cl)n1	-40.8%	-11.8%	-9.9%	2.5	-22.1%	0.0%
Cc1ccc(S(=O)(=O)N2CCC(C(=O)NCc3ccccc3CN3CCCC3)CC2)cc1C	-29.3%	0.5%	?	-0.2	?	0.1%
Cn1nc(-c2ccccc2F)c2cc(C(=O)NCc3cccc(Cl)c3)sc21	-10.3%	-40.7%	14.6µM*	.	?	-1.3%
CCCCCCCCCCN(CCCCCCCCCC)c1ccc(/C=C/c2ccnc3ccccc23)cc1	-2.2%	-2.0%	-24.2%	.	-27.6%	.
O=C(c1ccc2c(c1)N(Cc1ccc(Cl)cc1)C(=O)c1ccccc1S2=O)N1CCN(c2ccccc2F)CC1 (centres undefined)	-2.2%	?	23.1µM*	.	20.6µM*	1.2%
